Data taken from PubChem BioAssay (NCI).
About 83,000 compounds went through this panel and 20% of them were active in at least one assay; those are over-represented in the sample as a whole.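 Each cell line was grown in a 96-well plate and treated with one concentration of compound for 48 hours. Values below 10 were considered active.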 Calls of active or inactive are those of the source.

tested on: SR leukemia; test: NCI-60 one-dose screen, 48 h (100 = growth as untreated, 0 = no growth, -100 = all killed); settings: 10 µM

| Structure (SMILES) | growth |
| --- | --- |
| O=C1/C(=C/c2ccc(O)cc2)Oc2ccc(Cl)cc21 | 109% (inactive) |
| COc1cc(C(=O)n2nc(N)c3c(C)cc(C)nc32)cc(OC)c1OC | 13% (inactive) |
| C#Cc1ccc(-n2c(/C=C/c3cc(OC)c(OC)c(OC)c3)nc3ncccc3c2=O)cc1 | 11.2% (inactive) |
| COC(=O)[C@]12CC[C@@H](C)[C@H](C)[C@@H]1C1=CC[C@@H]3[C@@]4(C)C[C@@H](O)[C@H](O)[C@@](C)(CO)[C@@H]4[C@H](O)C[C@@]3(C)[C@]1(C)CC2 | -36.5% (active) |
| Oc1ccccc1-c1nnc(Cn2c(Cc3cccc4ccccc34)nc3ccccc32)o1 | 94.8% (inactive) |
| COc1ccc(-c2nc(SCC(=O)c3ccc(Br)cc3)[nH]c(=O)c2C#N)cc1 | 94.5% (inactive) |
| COc1ccc(C2C=C(c3ccc(Cl)c(Cl)c3)N=C3SC(C)=CN32)cc1 (centres undefined) | 9.84% (active) |
| CCOc1nc(-c2ccccc2)cc2c(O)c(C(=O)NC(C)C)[nH]c(=O)c12 | 94% (inactive) |
| S=c1c2ncccc2c(-c2ccccn2)nn1Cc1ccccn1 | 87.2% (inactive) |
| Nc1cc(O)cc(O)c1 | 91.7% (inactive) |
| COc1c(-c2c3sc(=O)[nH]c3nc3c2c(=O)[nH]n3C(C)C)cc2c(c1OC)OCO2 | 84.9% (inactive) |
| Cc1c(C(=O)N[C@H](CO)Cc2ccccc2)[nH]c2ccc(Cl)cc2c1=O | 81.4% (inactive) |
| COc1cc(Cn2c(-c3ccccc3)c(Cl)c3c2-c2oncc2CC3)cc(OC)c1 | 0.637% (active) |
| C/C=C\COc1cc(C)c(Cl)cc1Cl | 107% (inactive) |
| CCOC(=O)CNC(=O)Nc1ccc(Oc2ccc(NC(=O)NCC(=O)OCC)cc2)cc1 | 94.2% (inactive) |
| c1ccc(CNc2nc(Nc3ccc(-c4nc5ccccc5[nH]4)cc3)c3cn[nH]c3n2)cc1 | -13.8% (active) |
| c1ccc(COCC[P+](c2ccccc2)(c2ccccc2)c2ccccc2)cc1 | -15.6% (active) |
| CCOC(=O)C1=C(Nc2ccc(OC)cc2)C(N)=NC1=N | 4.05% (active) |

| Structure (SMILES) | growth |
| --- | --- |
| NC(=O)C1CCCN(Cc2c[nH]c3ccccc23)C1 (centres undefined) | 96.9% (inactive) |
| CC(=O)n1nc(C(=O)OC(C)(C)C)c2cc(F)c(F)cc21 | 104% (inactive) |
| Cc1cc(Cl)ccc1Nc1nc(C(F)(F)F)ccc1C(=O)N/N=C/c1ccccc1Cl | 66% (inactive) |
| N#C/C(=C/c1cc([N+](=O)[O-])ccc1Cl)C(N)=O | 8.43% (active) |
| CCCCCCCCCCCC(=O)NCCCN(C)C | 2.57% (active) |
| CCc1nn2c(-c3cc(OC)c(OC)c(OC)c3)c(-c3cc(OC)c(OC)c(OC)c3)nc2s1 | 61.9% (inactive) |
| CCN1CCN(c2nc(NNC(=O)c3cccc(OC)c3)nc(N3CCN(C(c4ccccc4)c4ccccc4)CC3)n2)CC1 | -11.8% (active) |
| CCCCOCCOCCOCc1cc2c(cc1Br)OCO2 | 100% (inactive) |
| CCCCCCCCCCCCCC[n+]1ccccc1 | -22.6% (active) |
| Cc1cc(C)c2nc(C)c(C)[n+]([O-])c2c1 | 82.3% (inactive) |
| Clc1cc(Cl)c(OCCCCCCN2CCNCC2)c(Cl)c1 | -13.9% (active) |
| Cc1cc(C(C)(C)CC(C)(C)C)ccc1OCCOCC[N+](C)(C)Cc1ccccc1 | -62.5% (active) |
| CCCCCC(=O)N1c2ccccc2NC2=C(C(=O)CC(c3ccc(OC)c(OC)c3)C2)C1c1ccc(C(F)(F)F)cc1 (centres undefined) | 51.8% (inactive) |
| COc1cc(C2C(C#N)=C(c3c[nH]c4ccccc34)Nc3nc(N)[nH]c(=O)c32)cc(OC)c1OC (centres undefined) | 78.7% (inactive) |
| COc1ccc(-c2nc(-c3nc4ccc(C)cc4[nH]3)c3ccccn23)cc1 | 33.2% (inactive) |
| COCCOC(=O)NC(=O)Nc1ccc(/C(=N/O)c2ccc(Cl)cc2)cc1 | 8.7% (active) |
| CCN(CCCNC(=O)Cc1cc(=O)oc2cc(N(C)C)ccc12)CCNc1ccnc2cc(Cl)ccc12 | 1.46% (active) |
| CC(C)c1ncc(CO)n1Cc1c(Cl)cccc1Cl | 97.4% (inactive) |

tested on: RPMI-8226 leukemia; test: as above; settings: 10 µM

| Structure (SMILES) | growth |
| --- | --- |
| O=C1/C(=C/c2ccc(O)cc2)Oc2ccc(Cl)cc21 | 119% (inactive) |
| COc1cc(C(=O)n2nc(N)c3c(C)cc(C)nc32)cc(OC)c1OC | 59.6% (inactive) |
| C#Cc1ccc(-n2c(/C=C/c3cc(OC)c(OC)c(OC)c3)nc3ncccc3c2=O)cc1 | 40.9% (inactive) |
| COC(=O)[C@]12CC[C@@H](C)[C@H](C)[C@@H]1C1=CC[C@@H]3[C@@]4(C)C[C@@H](O)[C@H](O)[C@@](C)(CO)[C@@H]4[C@H](O)C[C@@]3(C)[C@]1(C)CC2 | -20.7% (active) |
| Oc1ccccc1-c1nnc(Cn2c(Cc3cccc4ccccc34)nc3ccccc32)o1 | 95.8% (inactive) |
| COc1ccc(-c2nc(SCC(=O)c3ccc(Br)cc3)[nH]c(=O)c2C#N)cc1 | 104% (inactive) |
| COc1ccc(C2C=C(c3ccc(Cl)c(Cl)c3)N=C3SC(C)=CN32)cc1 (centres undefined) | 18% (inactive) |
| CCOc1nc(-c2ccccc2)cc2c(O)c(C(=O)NC(C)C)[nH]c(=O)c12 | 40.1% (inactive) |
| S=c1c2ncccc2c(-c2ccccn2)nn1Cc1ccccn1 | 97.9% (inactive) |
| Nc1cc(O)cc(O)c1 | 109% (inactive) |
| COc1c(-c2c3sc(=O)[nH]c3nc3c2c(=O)[nH]n3C(C)C)cc2c(c1OC)OCO2 | 93.2% (inactive) |
| Cc1c(C(=O)N[C@H](CO)Cc2ccccc2)[nH]c2ccc(Cl)cc2c1=O | 92.3% (inactive) |
| COc1cc(Cn2c(-c3ccccc3)c(Cl)c3c2-c2oncc2CC3)cc(OC)c1 | 58.9% (inactive) |
| C/C=C\COc1cc(C)c(Cl)cc1Cl | 99.7% (inactive) |
| CCOC(=O)CNC(=O)Nc1ccc(Oc2ccc(NC(=O)NCC(=O)OCC)cc2)cc1 | 99.9% (inactive) |
| c1ccc(CNc2nc(Nc3ccc(-c4nc5ccccc5[nH]4)cc3)c3cn[nH]c3n2)cc1 | 2.15% (active) |
| c1ccc(COCC[P+](c2ccccc2)(c2ccccc2)c2ccccc2)cc1 | -30.3% (active) |
| CCOC(=O)C1=C(Nc2ccc(OC)cc2)C(N)=NC1=N | 24.7% (inactive) |
| NC(=O)C1CCCN(Cc2c[nH]c3ccccc23)C1 (centres undefined) | 105% (inactive) |

| Structure (SMILES) | growth |
| --- | --- |
| CC(=O)n1nc(C(=O)OC(C)(C)C)c2cc(F)c(F)cc21 | 89.1% (inactive) |
| Cc1cc(Cl)ccc1Nc1nc(C(F)(F)F)ccc1C(=O)N/N=C/c1ccccc1Cl | 50.5% (inactive) |
| CN1/C(=C\C(I)C(I)C2=[N+](C)c3ccccc3C2(C)C)C(C)(C)c2ccccc21 (centres undefined) | -10.4% (active) |
| N#C/C(=C/c1cc([N+](=O)[O-])ccc1Cl)C(N)=O | 68.7% (inactive) |
| CCCCCCCCCCCC(=O)NCCCN(C)C | 78.4% (inactive) |
| CCc1nn2c(-c3cc(OC)c(OC)c(OC)c3)c(-c3cc(OC)c(OC)c(OC)c3)nc2s1 | 71.3% (inactive) |
| CCN1CCN(c2nc(NNC(=O)c3cccc(OC)c3)nc(N3CCN(C(c4ccccc4)c4ccccc4)CC3)n2)CC1 | 5.26% (active) |
| CCCCOCCOCCOCc1cc2c(cc1Br)OCO2 | 99.2% (inactive) |
| CCCCCCCCCCCCCC[n+]1ccccc1 | -57% (active) |
| Cc1cc(C)c2nc(C)c(C)[n+]([O-])c2c1 | 90.7% (inactive) |
| Clc1cc(Cl)c(OCCCCCCN2CCNCC2)c(Cl)c1 | -24.9% (active) |
| COc1ccc(NC(=O)c2sc3nc4c(cc3c2N)C(O)CCC4)cc1 (centres undefined) | 103% (inactive) |
| Cc1cc(C(C)(C)CC(C)(C)C)ccc1OCCOCC[N+](C)(C)Cc1ccccc1 | -20% (active) |
| CCCCCC(=O)N1c2ccccc2NC2=C(C(=O)CC(c3ccc(OC)c(OC)c3)C2)C1c1ccc(C(F)(F)F)cc1 (centres undefined) | 21.6% (inactive) |
| COc1cc(C2C(C#N)=C(c3c[nH]c4ccccc34)Nc3nc(N)[nH]c(=O)c32)cc(OC)c1OC (centres undefined) | 98.2% (inactive) |
| COc1ccc(-c2nc(-c3nc4ccc(C)cc4[nH]3)c3ccccn23)cc1 | -6.44% (active) |
| COCCOC(=O)NC(=O)Nc1ccc(/C(=N/O)c2ccc(Cl)cc2)cc1 | 22.3% (inactive) |
| CCN(CCCNC(=O)Cc1cc(=O)oc2cc(N(C)C)ccc12)CCNc1ccnc2cc(Cl)ccc12 | 54.7% (inactive) |
| CC(C)c1ncc(CO)n1Cc1c(Cl)cccc1Cl | 97.6% (inactive) |
